Out of some 310,000 compounds screened, about 14,000 (4.5%) showed an effect of 50% or more. The effect is printed as a negative number. The sample holds strong results, similar compounds and a random draw of the others, so the mix is not that of the screen.
Target: human ether-à-go-go-related gene (hERG) potassium channel (human, UniProt Q12809)
Assay: primary screen, population patch clamp on CHO cells stably expressing hERG; higher = less effect of the substance
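Note: peak tail current of the secondary pulse compared with the same well before compound.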

Sequence of human ether-à-go-go-related gene (hERG) potassium channel (Q12809 whole entry, looked up): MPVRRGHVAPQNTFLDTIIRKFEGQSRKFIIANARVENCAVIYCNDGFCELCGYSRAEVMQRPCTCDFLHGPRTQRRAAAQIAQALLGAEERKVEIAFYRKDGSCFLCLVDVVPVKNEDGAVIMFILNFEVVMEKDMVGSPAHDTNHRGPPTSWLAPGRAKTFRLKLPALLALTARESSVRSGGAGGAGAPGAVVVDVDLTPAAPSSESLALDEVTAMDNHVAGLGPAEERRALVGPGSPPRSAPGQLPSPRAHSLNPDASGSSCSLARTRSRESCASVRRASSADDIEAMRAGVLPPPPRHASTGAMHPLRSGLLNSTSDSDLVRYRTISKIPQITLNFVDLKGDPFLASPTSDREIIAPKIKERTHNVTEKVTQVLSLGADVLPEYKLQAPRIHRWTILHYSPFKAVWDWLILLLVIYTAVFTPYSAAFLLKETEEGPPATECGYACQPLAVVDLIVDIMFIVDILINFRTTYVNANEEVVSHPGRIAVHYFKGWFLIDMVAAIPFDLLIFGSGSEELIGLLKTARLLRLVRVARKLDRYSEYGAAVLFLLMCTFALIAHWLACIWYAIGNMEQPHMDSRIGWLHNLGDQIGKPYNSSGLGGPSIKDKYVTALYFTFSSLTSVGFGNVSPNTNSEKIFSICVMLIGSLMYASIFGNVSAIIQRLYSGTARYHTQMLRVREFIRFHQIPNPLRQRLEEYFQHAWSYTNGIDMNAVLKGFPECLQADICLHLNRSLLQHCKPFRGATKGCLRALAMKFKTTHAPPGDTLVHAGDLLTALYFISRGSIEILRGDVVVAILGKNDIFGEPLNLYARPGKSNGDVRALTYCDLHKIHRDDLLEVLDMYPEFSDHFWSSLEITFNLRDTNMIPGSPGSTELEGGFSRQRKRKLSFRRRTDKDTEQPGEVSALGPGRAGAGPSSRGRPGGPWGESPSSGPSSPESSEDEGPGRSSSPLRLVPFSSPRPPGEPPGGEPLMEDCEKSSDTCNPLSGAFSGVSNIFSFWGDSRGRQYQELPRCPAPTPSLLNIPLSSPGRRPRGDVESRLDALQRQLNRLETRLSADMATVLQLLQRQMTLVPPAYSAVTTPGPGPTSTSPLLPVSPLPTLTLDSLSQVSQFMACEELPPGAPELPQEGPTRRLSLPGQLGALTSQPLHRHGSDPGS

Compound	hERG current change (%, negative = inhibition) at 10uM
COCCCNC(=O)c1cc(C(=O)c2ccccc2Br)c[nH]1	15.1%
CCN(CC#CCC(O)(c1ccccc1)C1CCCC1)C(C)C.Cl (centres unmarked)	-18.9%
COc1cc(C(=O)OCC(=O)c2c[nH]c3ccccc23)ccc1OCC(=O)N1CCOCC1	5.92%
Nn1c(SCc2cccc(F)c2)nnc1-c1ccncc1	-4.03%
CCNC(=S)N(CCc1c(C)[nH]c2ccc(F)cc12)Cc1cccnc1	-26.5%
COc1cccc(N(CC(=O)NC2CCCCC2)C(=O)CCCC(=O)Nc2ccccn2)c1	13.2%
Cn1c(=O)c2c(nc(Sc3ncccn3)n2Cc2ccccc2Cl)n(C)c1=O	-8.1%
CC(=O)Nc1ccc(SC[C@H](Cc2ccccc2)N2CCN(CC(C)C)CCC2=O)cc1	-44.2%
CCOCc1nc(C)c(Cl)c(NS(=O)(=O)c2ccc(N)cc2)n1	13.9%
C#CC[N+](C)(C)CC#Cc1ccc(C)cc1.[Br-]	6.33%
CCOc1ccc(NC(=O)CNC(=O)c2ccc(OC)c(OC)c2)cc1	0.00778%
CCN(CC(=O)Nc1c(F)cccc1F)C(=O)c1csc2c1CCCC2	7.01%
O=C(Nc1ccccc1N1CCN(C(=O)c2ccccc2)CC1)c1ccc(Br)o1	-63.5%
CC(C)CNc1c2c(nc3ccccc13)CCC2.Cl	-69.2%
CCn1cnc2cc(NCc3cccc(OC)c3O)ccc21	-5.91%
Cc1nc2ccc(Cl)cc2c(=O)n1-c1cccc(Cl)c1	3.78%
CN1C2CCC1CC(NC(=O)c1cc(Cl)cc3[nH]cnc13)C2 (centres unmarked)	4.12%
Cc1ccc(C)c(NC(=O)CN2C(=O)COc3ccc(S(=O)(=O)N4CCCC4)cc32)c1	-0.517%
CCOC(=O)CSc1nc2ccccc2c(=O)n1CC1CCCC1	-67.3%
Cc1cc(=O)[nH]c(SCC(=O)N2CCCC(C)C2)n1 (centres unmarked)	11.3%
O=S(=O)(c1ccccc1)c1cnc(-c2ccccc2)nc1N1CCCC1	41.8%
Cc1ccccc1NC(=O)Cc1nc(-c2c[nH]c(C(=O)N3CCCC3)c2)cs1	4.63%
C/C(=N\NC(=O)COc1ccccc1-c1ccccc1)c1cccnc1	-53.9%

Compound	hERG current change (%, negative = inhibition) at 10uM
CCNC(=O)N1CCCC(C(=O)c2ccc3cc(OC)ccc3c2)C1 (centres unmarked)	-22.5%
CCOC(=O)c1c(NC(=O)COc2ccccc2F)sc2c1CC(C)(C)NC2(C)C	5.17%
COc1cc2ncc(S(=O)(=O)c3ccccc3)c(N3CCCC(C)C3)c2cc1OC (centres unmarked)	-7.67%
COc1ccc(CCNC(=O)Cn2nnc(-c3cccs3)n2)cc1OC	-7.76%
COc1ccc(C2=NNC(c3ccco3)=Nc3ccc(F)cc32)cc1	-10.8%
O=C(CN1CCC(NC(=O)c2ccccc2F)CC1)Nc1ccc2c(c1)OCO2	-41.7%
O=C(N/N=C\c1cc(Br)cs1)c1ccncc1	-6.73%
CC(=O)NCCC(=O)Nc1cc(S(=O)(=O)N2CCOCC2)ccc1Oc1ccc(F)cc1	-30.5%
COc1cc(/C=N/Nc2ccccn2)ccc1OCC(C)C	27.5%
COc1ccc(-n2nc3c(c2NC(=O)c2cc(Br)ccc2Cl)CS(=O)C3)cc1 (centres unmarked)	-43.4%
Cc1ccc(N2CC(C(=O)Nc3ccc4c(c3)OCO4)CC2=O)cc1 (centres unmarked)	9.48%
O=C(NCc1ccccc1)c1ccc(Cl)c(NC2=NC3CS(=O)(=O)CC3S2)c1 (centres unmarked)	-0.123%
CCOc1ccc(C(C)(N)C(=O)O)cc1 (centres unmarked)	-2.39%
Cc1ccc(C(C)C)c(OCCCCN2CCNCC2)c1.O=C(O)C(=O)O	-6.77%
O=c1c(-c2ccc(Cl)cc2)coc2c(CN3CCCCC3)c(O)ccc12	-32.7%
Clc1c2c(nc3ccccc13)CCC2	16.4%
COc1ccccc1NC(=O)c1c(C)oc2c1CCCC2	4.78%
O=C(c1ccccc1)c1cccc(NC(=O)c2ccc(Br)o2)c1	-61.1%
O=C(C1=C[C@@H](c2ccc(C(F)(F)F)cc2)C[C@@H](OCCCCO)O1)N1CCN(Cc2ccccc2)CC1	-60.6%
CCN(CC)CC(=O)c1c(N)n(Cc2ccccc2)c(=O)n(C)c1=O	-2.27%
O=C(Nc1ccccc1C(=O)N1CCCC1)c1ccc(Cl)cc1Cl	14%
COc1ccc2c(C)cc(N3CCOCC3)nc2c1	-7.7%
CCS(=O)(=O)N1CCN=C1SCc1cccc(F)c1	14.7%

Compound	hERG current change (%, negative = inhibition) at 10uM
CN(Cc1ccccc1Cl)C(=O)C1CCC(=O)N(CCc2cccc(F)c2)C1 (centres unmarked)	-52.5%
N=c1c(S(=O)(=O)c2ccc(Br)cc2)cc2c(=O)n3ccccc3nc2n1C1CCCCC1	22.8%
COC(=O)C1=C(C(=O)OC)C(c2ccccc2O)c2sc(=O)[nH]c2S1 (centres unmarked)	-55.9%
COc1ccc(CC(=O)NCC2CCCN(Cc3ccc(OC)cc3F)C2)cc1 (centres unmarked)	-36.9%
Cc1ccc(-c2csc(N3CCN(c4cc5c(cc4Cl)nc(-c4ccncc4)n5CCN4CCCCC4)CC3)n2)cc1	10.5%
Cc1ccc(NC(=O)NCc2ccccn2)cc1	37.7%
Cn1c(CCc2ccccc2)nnc1SCC(N)=O	15.3%
CCN1C(N(C)CCc2cccs2)=N[C@@H](c2ccccc2)C(C(=O)OC)=C1C	-53.8%
COc1ccc(C2=NS(=O)(=O)N(C)C(C(=O)NCc3cccs3)=C2)cc1OC	-53.9%
COc1ccc(Oc2nccc(OC)c2C#N)cc1	-0.188%
CC(=O)Nc1ccc(S(=O)(=O)N(C)S(=O)(=O)c2ccc(F)cc2)cc1	-63.3%
CC(C)CC(C(=O)N1CCc2ccccc2C1)N1C(=O)c2ccccc2C1=O (centres unmarked)	-50.3%
Cc1cccc(-c2noc(-c3ccno3)n2)c1	-53%
Cc1cccc(NC(=O)CCCCCN2C(=O)[C@@H]3Cc4ccccc4CN3C2=O)c1	-21.7%
Cc1cc(C)c2nc(C)cc(Nc3ccc(C(=O)N(C)C)cc3)c2c1	-28.1%
Cc1cc(C)c2sc(N(CCCN(C)C)C(=O)c3ccc(S(=O)(=O)N4CCCc5ccccc54)cc3)nc2c1.Cl	0.702%
CC1C(C#N)=C(N)OC2=C1C(=O)CC(C)(C)C2 (centres unmarked)	9.35%
Cc1cc2oc(=O)cc(CN3CCCCC3)c2cc1O	-1.42%
COc1ccccc1CCN=C(N)NS(=O)(=O)c1ccc(C)c(C)c1	9.37%
O=C(CN1CCN(Cc2ccccc2)CC1)Nc1cccc(Cl)c1	-60.7%
C=CCn1cccc(C(=O)Nc2ccc(C)c(C)c2)c1=O	-71.9%
CCOc1cc(/C=N/NC(=O)CSc2cccc3cccnc23)ccc1O	9.6%
COc1cc(C)c(/C=C(\C#N)C(=O)Nc2ccc(C)cc2)cc1C(C)C	11.1%

Compound	hERG current change (%, negative = inhibition) at 10uM
CCc1nc2ccccc2n1CCC(=O)O.Cl	-5.88%
COc1ccc(/C=N/Nc2ncc(C(F)(F)F)cc2Cl)cc1OC	3%
COc1ccc(CNC(=O)C2CCCN(S(=O)(=O)c3ccc(-n4cnnn4)cc3)C2)cc1 (centres unmarked)	-8.97%
COc1ccc(-c2cc(O)cc(O)c2)cc1	-3.33%
CCN(CC)CCOC(=O)c1cccc(Br)c1.Cl	-40.6%
Cc1cc(C)c(C)c(S(=O)(=O)N2CCN(c3ncnc4ccccc34)CC2)c1C	-4.67%
CC(/C=C1\SC(=Nc2cccnc2)NC1=O)=C\c1ccccc1	8.95%
CC[N+](CC)(CC(=O)Nc1c(C)cccc1C)Cc1ccccc1.O=C([O-])c1ccccc1	14.7%
CCOc1ccccc1C(=O)NC1CCN(CC(=O)Nc2cc(OC)ccc2OC)CC1	-77.2%
Cc1nn2c(-c3cccc(NC(=O)CSc4nc5ccccc5o4)c3)nnc2c2ccccc12	-70.8%
Cc1ccc(OCCOCCN2CCCC2)c(Br)c1.O=C(O)C(=O)O	-24.7%
CCOC(=O)C1CCC(CNCc2ccc(Cl)cc2)CC1 (centres unmarked)	-69.2%
COc1ccc(O[C@H]2C=C[C@@H](c3ccccc3)O[C@@H]2CO/N=C/C[C@@H]2C=C[C@H](OC(C)=O)[C@@H](COC(C)=O)O2)cc1	-9.17%
CCCNC(=S)NC1CC2CCC(C1)N2Cc1ccccc1 (centres unmarked)	-35.7%
CC(=O)NCc1ccc(S(=O)(=O)NC(C)CCc2ccccc2)cc1 (centres unmarked)	13.3%
CN=C1S/C(=C\c2cn(CC(=O)OC)c3ccccc23)C(=O)N1C	7.11%
COc1ccc2[nH]c3c(=O)n(CCN4CCOCC4)cnc3c2c1	-2.38%
O=c1c2ccccc2nc(N2CCCC2)n1-c1ccc(Cl)cc1	-3.18%
O=C(COC(=O)c1cccc(O)c1)NC(=O)Cc1ccccc1	3.25%
O=C(Nc1ccc(Cl)cc1Cl)c1ccc2c(=O)n3c(nc2c1)CCC3	-39.8%
